Measured values taken from PubChem BioAssay (NCI).
About 83,000 compounds went through this panel and 20% of them were active in at least one assay; those are over-represented in the sample as a whole.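 48-hour exposure, single concentration, 96-well plates; percent growth endpoint where 0 means no net growth. Active: below 10.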 Activity calls are given as the source filed them.

Tested on: A498 renal
Assay: NCI-60 one-dose screen, 48 h (100 = growth as untreated, 0 = no growth, -100 = all killed)
Conditions: 10 µM

Compound	growth
O=C(/C=C/c1ccc(Cl)cc1)c1nc2ccccc2n1Cc1ccc(F)cc1	125% (inactive)
CC1=C(CCC=O)C2=C(C)C3(CC3)[C@@](C)(O)C(=O)C2=C1	-56.8% (active)
O=C(NC([Se])=NC1CCCCC1)c1ccc2c(c1)OCO2	31.3% (inactive)
C[C@H]1[C@H](OC(=O)CCC(=O)N(CCCc2cn(-c3ccc(C#N)cc3)nn2)CCNc2ccnc3cc(Cl)ccc23)O[C@@H]2OC3(C)CC[C@H]4[C@H](C)CC[C@@H]1[C@@]24OO3	110% (inactive)
C[C@H]1[C@@H](Oc2ccc(-c3cn(-c4ccnc5cc(Cl)ccc45)nn3)cc2)O[C@@H]2OC3(C)CC[C@H]4[C@H](C)CC[C@@H]1[C@@]24OO3	95% (inactive)
COc1ccc(/C=C/C(=O)c2nc3ccccc3n2Cc2ccc(Br)cc2)cc1	122% (inactive)
COC(=O)CCn1c(-c2ccc(-n3cc(-c4ccc(O[C@H]5O[C@@H]6OC7(C)CC[C@H]8[C@H](C)CC[C@@H]([C@H]5C)[C@@]68OO7)cc4)nn3)cc2)nc2ccccc21	74.4% (inactive)
C[C@H]1[C@H](OC(=O)CCC(=O)N(CCCc2cn(-c3ccc([N+](=O)[O-])cc3)nn2)CCNc2ccnc3cc(Cl)ccc23)O[C@@H]2OC3(C)CC[C@H]4[C@H](C)CC[C@@H]1[C@@]24OO3	116% (inactive)

Tested on: HL-60(TB) leukemia
Assay: as above
Conditions: 10 µM unless noted

Compound	growth
O=C(/C=C/c1ccco1)c1nc2ccccc2n1Cc1ccc(Br)cc1	16% (inactive)
O=C(/C=C/c1ccco1)c1nc2ccccc2n1Cc1ccc(F)cc1	15.8% (inactive)
COc1cc2cc(C(=O)N3C[C@@H](CCl)c4c3cc(OC(=O)N3CCN(C)[C@@H]5CSSC[C@@H]53)c3ccccc43)[nH]c2c(OC)c1OC	1.55% (active)
C#CC[Se]C(=O)c1ccc2n[se]nc2c1	1.82% (active)
O=C(/C=C/c1ccc(Cl)cc1Cl)c1nc2ccccc2n1Cc1ccc(F)cc1	28% (inactive)
O=C(/C=C/c1ccc(Cl)cc1)c1nc2ccccc2n1Cc1ccc(Br)cc1	35.8% (inactive)
CCOP(=O)(OCC)C(NC(C)=O)C(=O)SCCN (stereo not drawn)	99.2% (inactive)
COc1cc2cc(C(=O)N3C[C@@H](CCl)c4c3cc(OC(=O)N3CCN(C)[C@@H]5CSSC[C@H]53)c3ccccc43)[nH]c2c(OC)c1OC	-43.4% (active)
COc1ccc2cc([C@H](C)C(=O)[Se]CCC#N)ccc2c1	-42.5% (active)
CC12OOC(C)(OO1)C2CCC(=O)OCCNc1ccnc2cc(Cl)ccc12 (stereo not drawn)	-40.3% (active)
CC(C)N=C([Se])NC(=O)c1cccs1	56% (inactive)
Cc1ccc2[nH]c(=S)n(-c3ccc(F)cc3)c(=O)c2c1	118% (inactive)
CCOC(=O)C1=C(Nc2ccccc2)C(=O)OC12C(=O)Nc1ccccc12 (stereo not drawn)	102% (inactive)
CC12CCC3(CCC(=O)NCCCNc4ccnc5cc(Cl)ccc45)[C@@](C)(OO[C@]3(C)O1)O2	14.9% (inactive)
CC[C@]12C=CCN3CC[C@@]4(c5ccc(OC)cc5N(C)[C@H]4[C@@](O)(C(=O)OC)[C@@H]1OC(=O)CCCC[P+](C1CCCCC1)(C1CCCCC1)C1CCCCC1)[C@@H]32	-36.7% (active)
CC(=O)Oc1ccccc1C(=O)[Se]C(=NC(C)C)NC(C)C	-41.3% (active)
COCCOCCOCCOc1ccc(-n2cc(CCCN(CCNc3ccnc4cc(Cl)ccc34)C(=O)CCC(=O)O[C@@H]3O[C@@H]4OC5(C)CC[C@H]6[C@H](C)CC[C@@H]([C@H]3C)[C@@]46OO5)nn2)cc1	-27.5% (active)
C[C@H]1[C@@H](CC(=O)N[C@@H](Cc2coc3ccccc23)B(O)O)O[C@@H]2OC3(C)CC[C@H]4[C@H](C)CC[C@@H]1[C@@]24OO3	-4.67% (active)

Compound	growth
COP(=O)(CC(F)(F)C(F)(F)F)OC	8.78% (active)
CC12OOC(C)(OO1)C2CCC(=O)NCCNc1ccnc2cc(Cl)ccc12 (stereo not drawn)	88.9% (inactive)
CC[C@]12C=CCN3CC[C@@]4(c5ccc(OC)cc5N(C)[C@H]4[C@@](O)(C(=O)OC)[C@@H]1OC(=O)CCC[P+](c1ccc(C)cc1)(c1ccc(C)cc1)c1ccc(C)cc1)[C@@H]32	-47.5% (active)
CC(C)N=C([Se])NC(=O)c1ccccc1	-15.4% (active)
CC[C@]12C=CCN3CC[C@@]4(c5ccc(OC)cc5N(C)[C@H]4[C@@](O)(C(=O)OC)[C@@H]1OC(=O)CCC[P+](C1CCCCC1)(C1CCCCC1)C1CCCCC1)[C@@H]32	-37.1% (active)
CC1=C(COCCOC(=O)c2ccc(S(=O)(=O)F)cc2)C2=C(C)C3(CC3)[C@@](C)(O)C(=O)C2=C1	-22.9% (active)
CC[C@]12C=CCN3CC[C@@]4(c5ccc(OC)cc5N(C)[C@H]4[C@@](O)(C(=O)OC)[C@@H]1OC(=O)CCCC[P+](c1ccc(OC)cc1)(c1ccc(OC)cc1)c1ccc(OC)cc1)[C@@H]32	-45.2% (active)
CC[C@@]12CC(C(=O)OC)=C3Nc4cc5c(cc4[C@@]34CCN(C[C@H]3O[C@H]31)[C@@H]24)[C@@H]1[C@H](O5)[C@@H](O)[C@@]2(CC)CC(C(=O)OC)=C3Nc4cc(OC)ccc4[C@@]34CCN1[C@@H]24	-17% (active)
CCOP(=O)(CC(F)(F)C(F)(F)F)OCC	17.2% (inactive)
CC(=O)Oc1ccccc1C(=O)NC([Se])=NC1CCCCC1	7.53% (active)
C[C@H]1[C@H](OC(=O)CCC(=O)N(CCCc2cn(-c3ccc(CN4CCOCC4)cc3)nn2)CCNc2ccnc3cc(Cl)ccc23)O[C@@H]2OC3(C)CC[C@H]4[C@H](C)CC[C@@H]1[C@@]24OO3	-47% (active)
O=C(/C=C/c1ccc(Cl)cc1)c1nc2ccccc2n1Cc1ccc(F)cc1	-2.58% (active)
O=C(NC([Se])=NC1CCCCC1)c1ccc2c(c1)OCO2	65.7% (inactive)
C[C@H]1[C@H](OC(=O)CCC(=O)N(CCCc2cn(-c3ccc(C#N)cc3)nn2)CCNc2ccnc3cc(Cl)ccc23)O[C@@H]2OC3(C)CC[C@H]4[C@H](C)CC[C@@H]1[C@@]24OO3	-29.9% (active)
C[C@H]1[C@@H](Oc2ccc(-c3cn(-c4ccnc5cc(Cl)ccc45)nn3)cc2)O[C@@H]2OC3(C)CC[C@H]4[C@H](C)CC[C@@H]1[C@@]24OO3	6.05% (active)
COC(=O)CCn1c(-c2ccc(-n3cc(-c4ccc(O[C@H]5O[C@@H]6OC7(C)CC[C@H]8[C@H](C)CC[C@@H]([C@H]5C)[C@@]68OO7)cc4)nn3)cc2)nc2ccccc21	-3.65% (active)
C[C@H]1[C@H](OC(=O)CCC(=O)N(CCCc2cn(-c3ccc([N+](=O)[O-])cc3)nn2)CCNc2ccnc3cc(Cl)ccc23)O[C@@H]2OC3(C)CC[C@H]4[C@H](C)CC[C@@H]1[C@@]24OO3	-24.2% (active)
